Rows were chosen to be rich in hits. Some 4.1% of all compounds tested hit in one or more screens of this group.
MazF activator – activators of E. coli MazEF toxin-antitoxin RNase, primary screen, biochemical, fluorescence, uHTS | Endoribonuclease toxin MazF (Escherichia coli (strain K12)), P0AE70 | FAM/BHQ RNA-DNA oligo cleavage fluorescence, 5 h | activation, % at 20 µM | hit rate 0.32% among 350,000 | AID 504720, 2011; in the data active = activation above about 50%
Target sequence (P0AE70 whole entry, looked up): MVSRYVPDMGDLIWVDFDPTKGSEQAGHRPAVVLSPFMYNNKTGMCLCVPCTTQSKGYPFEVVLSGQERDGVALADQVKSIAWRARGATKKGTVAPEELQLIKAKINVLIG
Bead autofluor – compound fluorescence in toxin protease inhibitor counterscreen; compound autofluorescence counterscreen, microsphere flow cytometry; hits give high values; fluorescence intensity (test concentration not listed); hit rate 3.1% among 360,000; in the data active = fluorescence intensity above about 16000; inconclusive = no clear call, values can overlap the other calls
Anthrax LF prot – Bacillus anthracis LF protease inhibitors, primary screen, biochemical, multiplex microsphere, MLPCN library. Lethal factor (Bacillus anthracis), P15917. multiplex microsphere protease cleavage assay. inhibition, % at 10 µM. hit rate 0.12% among 360,000; note: plate controls were buffer without enzyme for full effect and enzyme alone for no effect
VHR inh abs – VHR1 phosphatase inhibitors, primary screen, biochemical, absorbance, uHTS | Dual specificity protein phosphatase 3 (Homo sapiens), P51452 | recombinant VHR phosphatase, pNPP absorbance | inhibition, % at 13.3 µM | hit rate 0.52% among 290,000 | AID 1654, 2009; in the data active = inhibition above about 50%
Target sequence (P51452 whole entry, looked up): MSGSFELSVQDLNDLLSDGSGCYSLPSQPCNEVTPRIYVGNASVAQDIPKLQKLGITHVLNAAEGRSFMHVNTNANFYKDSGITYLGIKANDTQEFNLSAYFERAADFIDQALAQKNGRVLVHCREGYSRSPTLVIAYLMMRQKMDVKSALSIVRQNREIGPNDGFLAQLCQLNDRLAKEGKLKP
BoNT-A LC inh2 – BoNT/A light chain protease inhibitors, primary screen, biochemical, flow cytometry, MLPCN library. Botulinum neurotoxin type A light chain protease (Clostridium botulinum A str. ATCC 3502). multiplex microsphere protease substrate cleavage. inhibition, % at 10 µM. hit rate 0.17% among 360,000. AID 588499, 2011; note: plate controls were buffer without enzyme for full effect and enzyme alone for no effect
BoNT F protease – BoNT/F light chain protease inhibitors, primary screen, biochemical, flow cytometry, MLPCN library. Botulinum neurotoxin type F light chain protease (Clostridium botulinum). inhibition, % at 10 µM. AID 588497, 2011. hit rate 0.22% among 360,000. Multiplex microsphere protease cleavage assay; in the data active = inhibition above about 35%, passing the limit was not always enough; inconclusive = no clear call, values can overlap the other calls; note: plate controls were buffer without enzyme for full effect and enzyme alone for no effect
An asterisk follows results filed as active; ? = inconclusive; . = no result given. Cut-off read from the data, not from the text of the source, unless noted: active = inhibition above about 30%; inconclusive = no clear call, values can overlap the other calls; inactive = below that.

SMILES	MazF activator	Bead autofluor	Anthrax LF prot	VHR inh abs	BoNT-A LC inh2	BoNT F protease
Cc1ccccc1NC(=O)c1ccc(C)c(S(=O)(=O)Nc2ccccn2)c1	-0.1	18024*	-17.7	9.7	11.2	16.0
COc1cccc(NC(=O)c2cnsn2)c1	4.5	17160*	-4.1	-12.0	-1.6	-2.0
COCC(=O)Nc1sc2c(c1C(=O)OC)C(C(=O)OC)CC2 (configuration not stated)	2.8	20588*	-1.9	20.7	-0.6	-4.7
COc1ccc(-c2nnn(CC(=O)N(C3CCCC3)C(C)C(=O)NC3CCCC3)n2)cc1OC (configuration not stated)	3.1	11381	-24.2	6.4	-1.0	-7.6
O=C(Cn1ccc2ccccc2c1=O)NCCC(=O)N1CCN(c2ccccc2)CC1	11.2	6220	1.2	53.3*	0.2	-9.2
COc1ccc(S(=O)(=O)CCC(=O)N2CCN(c3ccc(C(C)=O)cc3)CC2)cc1	4.1	4940	-1.9	3.7	0.3	8.2
O=[N+]([O-])c1ccc(NC2CCCC2)c2ccncc12	62.0*	3801	-5.8	26.0	4.4	-15.6
COc1ccc(N2CCN(CCCNC(=O)C3(S(=O)(=O)c4ccc(Cl)cc4)CC3)CC2)cc1	5.7	26083*	-7.2	9.7	?	-15.7
Cc1cccc(C(=O)Nc2ccc(S(=O)(=O)N3CCOCC3)cc2C)c1	7.1	4002	3.5	-19.7	2.5	-20.9
NC(=O)c1ccc(OCC(=O)N2CCNC2=O)cc1	-0.4	3576	1.6	.	-0.1	-3.4
Cc1cccc(C(=O)NCCN2CCCC2)c1	-2.1	20070*	-2.5	31.2	-1.0	-0.1
Cc1cccc(N2CCN(C(=O)c3ccc(CS(=O)(=O)c4ccccc4C)o3)CC2C)c1 (configuration not stated)	8.6	21673*	-1.7	20.0	?	1.3
O=C(Cn1cncn1)NCc1cccc2ccccc12	3.5	22835*	-2.0	31.1	?	0.7
O=[N+]([O-])c1ccc(NC2CCN(Cc3ccccc3)CC2)c2ccncc12	58.1*	5331	3.7	16.3	5.3	1.9
OCCC1CN(Cc2cccn2-c2ccccn2)CCN1Cc1ccccc1 (configuration not stated)	597.9*	4414	3.2	0.4	-0.3	-2.8
Cc1ccc(CNC(=O)/C=C/[C@H]2O[C@@H](n3cc(C)c(=O)[nH]c3=O)C[C@@H]2O)o1	.	4405	0.0	.	-1.7	-3.1
COc1ccc(N(Cc2cc(=O)[nH]c3ccccc23)C(C)=O)cc1	9.8	3439	-5.4	23.9	2.2	-10.9
CCOc1ccc(-c2cc(C(=O)N3CCN(c4ccccn4)CC3)c3ccccc3n2)cc1	-4.4	22531*	-0.5	9.7	-0.6	-0.1
CC(O)(CS(=O)(=O)c1cccc(C(F)(F)F)c1)C(=O)Nc1cccc(C(F)(F)F)c1 (configuration not stated)	-2.0	10906	-3.7	22.8	0.8	-3.5
O=C(c1ccc2nc3ccc(Cl)cc3c(=O)n2c1)N1CCC2(CC1)OCCO2	3.6	19917*	0.6	.	2.6	2.3
Cn1c(O)c(N=Nc2ccc(F)cc2)c2ccccc21	336.6*	3641	-5.3	31.9	0.0	4.1
COc1c(C)cc(C(=O)C2CCCN(Cc3cnc(N4CCOCC4)s3)C2)cc1C (configuration not stated)	-9.9	.	.	18.6	.	.
CCC(CC)C(=O)Nc1ccc(Sc2ccc([N+](=O)[O-])cc2)cc1	7.4	19877*	-2.7	2.6	2.6	-0.7
CCOc1ccc(N2CC(C(=O)Nc3cccc(S(=O)(=O)N4CCOCC4)c3)CC2=O)cc1 (configuration not stated)	0.7	3027	-5.5	.	-0.5	-2.5
CCc1nc2c(OCCOC)cccn2c1N(C)C(=O)c1ccco1	.	3764	-7.4	.	0.0	-5.6
SMILES	MazF activator	Bead autofluor	Anthrax LF prot	VHR inh abs	BoNT-A LC inh2	BoNT F protease
Cc1ccc(-n2nc(C(=O)c3ccccc3)n3c(=O)c(Cc4ccccc4)nnc23)cc1	-1.0	10540	1.6	.	0.1	-2.3
O=C(/C=C/c1cccs1)Nc1nc(-c2ccccc2)cs1	8.7	22955*	-3.7	1.2	0.9	1.5
COc1ccc(-c2ccnc3nc(N4CCOCC4)nn23)cc1	0.3	15325	1.4	37.0	2.9	5.0
CCC1C(=O)N(c2nc(C)cc(C)n2)N=C1C (configuration not stated)	-2.8	19066*	2.9	20.8	2.0	-0.4
CCN(C(=O)COC(=O)CCCOc1ccccc1)c1c(N)n(Cc2ccccc2)c(=O)[nH]c1=O	6.4	?	9.5	.	2.7	6.2
COc1ccc(N(C)S(=O)(=O)c2cccc3cccnc23)c(OC)c1	8.9	16783*	-0.7	28.5	-1.1	1.0
O=C(CSc1n[nH]c(=O)[nH]c1=O)Nc1ccc(SC(F)F)cc1	6.7	4081	3.3	.	0.0	-9.9
O=C1C=C(c2cccc(CO)c2)C[C@@H](c2ccc3c(c2)OCO3)C1	12.3	3954	-2.2	.	-0.5	1.3
CC1C(c2ccccc2)N(C)C(c2ccccc2)CC1(O)c1ccccc1 (configuration not stated)	-4.1	17483*	-6.3	6.2	-5.7	-6.8
CCOC(=O)N1CCN(Cc2c(F)cccc2Cl)CC1	6.1	9695	-1.5	50.8*	-0.3	0.6
O=C(NNC(=S)NC(=O)c1sc2ccccc2c1Cl)c1ccc(Cl)cc1	1.2	2130	-1.5	2.6	-1.3	1.1
CCOCCCn1c(=S)[nH]c2cc(C(=O)NCCOC)ccc2c1=O	3.1	19971*	-1.9	15.4	1.5	1.4
O=S(=O)(c1ccc(F)c(Cl)c1)N1CCN(C/C=C/c2ccccc2)CC1	-0.3	9328	-7.2	.	-0.2	-11.9
Cc1ccc(C)c(S(=O)(=O)C(C#N)c2nc3ccccc3nc2N2CCOCC2)c1 (configuration not stated)	-5.2	?	?	21.9	?	?
Cc1cc2oc(=O)cc(CN3CCCCC3)c2cc1Cl	.	6131	-4.4	.	0.2	0.6
O=S1(=O)CC(N2CC=CC2)CN1Cc1ccccc1 (configuration not stated)	.	4213	-4.3	.	-1.3	-14.3
Cc1cc(NC(=O)CON=C(N)CC(=O)Nc2ccccc2Cl)ccc1Br	-5.3	5556	1.3	.	-0.1	9.7
Cc1nn(Cc2ccccc2)c(C)c1NC(=O)c1cc(-c2cccs2)on1	-1.6	16449*	-2.9	37.3	-0.4	0.1
Cc1ccc(S(=O)(=O)N2CCN(C(=O)CN3CCc4ccccc4C3)CC2)cc1	-0.2	21614*	0.4	6.7	-2.3	-5.3
CCN(CC)c1ccc(NC(=O)c2ccc(Br)o2)c(C)c1	2.0	20876*	-2.6	6.1	-0.9	-2.7

Source: PubChem BioAssay (several laboratories)
